Test results published in the supplement of paper PMC7366291.
Counter-ions that a name gives are not always drawn. ± gives the standard deviation or the standard deviation of the averaged measurements.

Tests used:
Details in all cases: 25 µM; exposure: 24-48 hpf
[1] = tested on: Danio rerio Tg(wt1b:EGFP) embryo, pronephros; assay: glomerular separation, fold change vs DMSO control; higher = glomeruli further apart (abnormal)
How it was run: (§1)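 Dechorionated Tg(wt1b:EGFP) zebrafish embryos were treated with 25 μM compound in 0.5% DMSO, in HEPES-buffered E3 with 0.003% PTU, from 24 to 48 hpf at 28.5°C. On maximum projections of dorsal pronephros images, 16 hand-placed reference points in Fiji gave distances and angles, and values more than 2 SD from the feature mean were left out. Results are fold changes over the mean of same-day DMSO-treated embryos.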

[2] = tested on: Danio rerio Tg(wt1b:EGFP) embryo, pronephros; assay: glomerular width (mean of left and right), fold change vs DMSO control; higher = wider glomerulus
How it was run: as §1

[3] = tested on: Danio rerio Tg(wt1b:EGFP) embryo, pronephros; assay: fraction of imaged embryos annotated as normal kidney; higher = less nephrotoxic; extreme values may be limits of the assay
How it was run: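 The value given is the share of embryos in each treatment scored as having a normal kidney. To obtain it, dechorionated Tg(wt1b:EGFP) zebrafish embryos were treated from 24 to 48 hpf at 28.5°C with 25 μM compound in 0.5% DMSO, in 5 mM HEPES-buffered E3 with 0.003% PTU. Pronephroi were imaged by widefield fluorescence (470 nm, 10 z-slices), and every embryo was annotated by hand from maximum projections.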

[4] = tested on: Danio rerio Tg(wt1b:EGFP) embryo, pronephros; assay: pronephric angle neck segment to proximal convoluted tubule (mean of left and right), fold change vs DMSO control; higher = larger pronephric angle
How it was run: as §1

Compound: O=C(O)c1ccccc1OP(=O)(O)O [Fosfosal]
- glomerular separation [1]: 0.789 ± 0.23
- glomerular width [2]: 1.07 ± 0.022
- fraction of imaged embryos annotated as normal kidney [3]: 0.833
- pronephric angle neck segment [4]: 0.9628 ± 0.0065

Compound: CC(=O)N(CC(C)C(=O)O)c1c(I)cc(I)c(N)c1I (stereo unspecified) [Iocetamic acid]
- glomerular separation [1]: 0.546 ± 0.25
- glomerular width [2]: 0.974 ± 0.011
- fraction of imaged embryos annotated as normal kidney [3]: 0.917
- pronephric angle neck segment [4]: 0.986 ± 0.024

Compound: CC1Cc2ccccc2N1NC(=O)c1ccc(Cl)c(S(N)(=O)=O)c1 (stereo unspecified) [Indapamide]
- glomerular separation [1]: 1.2 ± 0.88
- glomerular width [2]: 0.904 ± 0.058
- fraction of imaged embryos annotated as normal kidney [3]: 0.909
- pronephric angle neck segment [4]: 0.988 ± 0.041

Compound: CCN(CC)CCNC(=O)c1ccc(N)cc1 [Procainamide hydrochloride]
- glomerular separation [1]: 0.95 ± 0.48
- glomerular width [2]: 1.11 ± 0.027
- fraction of imaged embryos annotated as normal kidney [3]: 0.455
- pronephric angle neck segment [4]: 1.1 ± 0.22

Compound: N[C@@H]1CONC1=O [D-cycloserine]
- glomerular separation [1]: 0.796 ± 0.24
- glomerular width [2]: 0.976 ± 0.075
- fraction of imaged embryos annotated as normal kidney [3]: 0.75
- pronephric angle neck segment [4]: 0.9921 ± 0.0046

Compound: CC(=O)Nc1c(I)c(NC(C)=O)c(I)c(C(=O)O)c1I [Diatrizoic acid dihydrate]
- glomerular separation [1]: 1.34 ± 0.56
- glomerular width [2]: 1.03 ± 0.016
- fraction of imaged embryos annotated as normal kidney [3]: 0.583
- pronephric angle neck segment [4]: 1.05 ± 0.033

Compound: O=C(O)c1cccnc1 [Niacin]
- glomerular separation [1]: 0.706 ± 0.25
- glomerular width [2]: 1.04 ± 0.063
- fraction of imaged embryos annotated as normal kidney [3]: 0.917
- pronephric angle neck segment [4]: 0.992 ± 0.032

Compound: CN(C)c1cc(NC(=O)CNC(C)(C)C)c(O)c2c1C[C@H]1C[C@H]3[C@H](N(C)C)C(O)=C(C(N)=O)C(=O)[C@@]3(O)C(O)=C1C2=O [Tigecycline]
- glomerular separation [1]: 0.759 ± 0.22
- glomerular width [2]: 1.03 ± 0.045
- fraction of imaged embryos annotated as normal kidney [3]: 0.833
- pronephric angle neck segment [4]: 0.954 ± 0.02

Compound: N=C(N)NS(=O)(=O)c1ccc(N)cc1 [Sulfaguanidine]
- glomerular separation [1]: 1.04 ± 0.35
- glomerular width [2]: 0.979 ± 0.034
- fraction of imaged embryos annotated as normal kidney [3]: 0.833
- pronephric angle neck segment [4]: 1.02 ± 0.036

Compound: c1ccc(CN(CC2=NCCN2)c2ccccc2)cc1 [Antazoline hydrochloride]
- glomerular separation [1]: 1.08 ± 0.41
- glomerular width [2]: 1.04 ± 0.016
- fraction of imaged embryos annotated as normal kidney [3]: 0.833
- pronephric angle neck segment [4]: 0.9446 ± 0.00065

Compound: O=C1NCCN1c1ncc([N+](=O)[O-])s1 [Niridazole]
- glomerular separation [1]: 1.24 ± 0.57
- glomerular width [2]: 0.867 ± 0.021
- fraction of imaged embryos annotated as normal kidney [3]: 0.833
- pronephric angle neck segment [4]: 1.14 ± 0.077

Compound: CC1(C)O[C@@H]2[C@@H](CO[C@@]3(COS(N)(=O)=O)OC(C)(C)O[C@@H]23)O1 [Topiramate]
- glomerular separation [1]: 1.18 ± 0.51
- glomerular width [2]: 1.086 ± 0.0046
- fraction of imaged embryos annotated as normal kidney [3]: 0.583
- pronephric angle neck segment [4]: 1 ± 0.025

Compound: CCC(=O)OCC(=O)[C@@]1(OC(=O)CC)[C@@H](C)C[C@H]2[C@@H]3CCC4=CC(=O)C=C[C@]4(C)[C@@]3(Cl)[C@@H](O)C[C@@]21C [Beclomethasone dipropionate]
- glomerular separation [1]: 1.04 ± 0.69
- glomerular width [2]: 1.16 ± 0.021
- fraction of imaged embryos annotated as normal kidney [3]: 0.417
- pronephric angle neck segment [4]: 1.16 ± 0.091

Compound: O=C1CCc2cc(OCCCCc3nnnn3C3CCCCC3)ccc2N1 [Cilostazol]
- glomerular separation [1]: 1.05 ± 0.38
- glomerular width [2]: 1 ± 0.023
- fraction of imaged embryos annotated as normal kidney [3]: 0.75
- pronephric angle neck segment [4]: 0.994 ± 0.05

Compound: CN1CCN(c2c(F)cc3c(=O)c(C(=O)O)cn4c3c2SCC4)CC1 [Rufloxacin]
- glomerular separation [1]: 0.835 ± 0.21
- glomerular width [2]: 0.9236 ± 0.0089
- fraction of imaged embryos annotated as normal kidney [3]: 1
- pronephric angle neck segment [4]: 0.986 ± 0.027

Compound: CN1CCC(=C2c3ccccc3C=Cc3ccccc32)CC1 [Cyproheptadine hydrochloride]
- glomerular separation [1]: 1.28 ± 0.31
- glomerular width [2]: 0.94 ± 0.06
- fraction of imaged embryos annotated as normal kidney [3]: 0.667
- pronephric angle neck segment [4]: 1.2 ± 0.081

Compound: CNC1(C)C2CCC(C2)C1(C)C (stereo unspecified) [Mecamylamine hydrochloride]
- glomerular separation [1]: 1.09 ± 0.32
- glomerular width [2]: 0.973 ± 0.089
- fraction of imaged embryos annotated as normal kidney [3]: 0.833
- pronephric angle neck segment [4]: 1.07 ± 0.074

Compound: CC(C)(C)NCC(O)c1cc(O)cc(O)c1 (stereo unspecified) [Terbutaline hemisulfate]
- glomerular separation [1]: 1.1 ± 0.36
- glomerular width [2]: 1 ± 0.029
- fraction of imaged embryos annotated as normal kidney [3]: 0.75
- pronephric angle neck segment [4]: 1.01 ± 0.039

Compound: COc1ccc(-c2ccc(=N)n(CCCC(=O)O)n2)cc1 [Gabazine bromide]
- glomerular separation [1]: 0.985 ± 0.27
- glomerular width [2]: 0.983 ± 0.024
- fraction of imaged embryos annotated as normal kidney [3]: 0.667
- pronephric angle neck segment [4]: 1.02 ± 0.026

Compound: CN1CCC(=C2c3ccccc3CC(=O)c3sccc32)CC1 [Ketotifen fumarate]
- glomerular separation [1]: 0.991 ± 0.29
- glomerular width [2]: 1.06 ± 0.027
- fraction of imaged embryos annotated as normal kidney [3]: 0.833
- pronephric angle neck segment [4]: 0.948 ± 0.013

Compound: CNCC[C@@H](Oc1ccccc1C)c1ccccc1 [Tomoxetine hydrochloride]
- glomerular separation [1]: 1.04 ± 0.55
- glomerular width [2]: 0.979 ± 0.023
- fraction of imaged embryos annotated as normal kidney [3]: 0.75
- pronephric angle neck segment [4]: 1 ± 0.022

Compound: CCC1(c2ccccc2)NC(=O)N(C)C1=O (stereo unspecified) [Mephenytoin]
- glomerular separation [1]: 1.13 ± 0.4
- glomerular width [2]: 0.9232 ± 0.0066
- fraction of imaged embryos annotated as normal kidney [3]: 0.75
- pronephric angle neck segment [4]: 1.0068 ± 0.00059

Compound: Oc1ccc(C2CNCCc3c2cc(O)c(O)c3Cl)cc1 (stereo unspecified) [Fenoldopam]
- glomerular separation [1]: 0.757 ± 0.32
- glomerular width [2]: 1.01 ± 0.038
- fraction of imaged embryos annotated as normal kidney [3]: 0.917
- pronephric angle neck segment [4]: 0.979 ± 0.053

Compound: CN(C)CCN(Cc1ccc(Cl)cc1)c1ccccn1 [Chloropyramine hydrochloride]
- glomerular separation [1]: 0.981 ± 0.57
- glomerular width [2]: 1.07 ± 0.064
- fraction of imaged embryos annotated as normal kidney [3]: 0.917
- pronephric angle neck segment [4]: 0.964 ± 0.016

Compound: CNS(=O)(=O)Cc1ccc2[nH]cc(CCN(C)C)c2c1 [Sumatriptan succinate]
- glomerular separation [1]: 0.982 ± 0.29
- glomerular width [2]: 1.03 ± 0.053
- fraction of imaged embryos annotated as normal kidney [3]: 1
- pronephric angle neck segment [4]: 1 ± 0.04

Compound: COc1ccc(C2CNC(=O)C2)cc1OC1CCCC1 (stereo unspecified) [Rolipram]
- glomerular separation [1]: 0.895 ± 0.31
- glomerular width [2]: 0.955 ± 0.023
- fraction of imaged embryos annotated as normal kidney [3]: 0.833
- pronephric angle neck segment [4]: 1.08 ± 0.086

Compound: Cc1cc(/C=C/c2ccc3cc(N(C)C)ccc3[n+]2C)c(C)n1-c1ccccc1 [Pyrvinium pamoate]
- glomerular separation [1]: 1.12 ± 0.41
- glomerular width [2]: 0.975 ± 0.021
- fraction of imaged embryos annotated as normal kidney [3]: 0.833
- pronephric angle neck segment [4]: 1.02 ± 0.034

Compound: C[C@]12C=CC(=O)C=C1CC[C@@H]1[C@@H]2C(=O)C[C@@]2(C)[C@H]1CC[C@]2(O)C(=O)CO [Prednisone]
- glomerular separation [1]: 1.19 ± 0.48
- glomerular width [2]: 0.972 ± 0.03
- fraction of imaged embryos annotated as normal kidney [3]: 0.833
- pronephric angle neck segment [4]: 1.08 ± 0.065

Compound: Cn1c(NCCN(CCO)CCCc2ccc([N+](=O)[O-])cc2)cc(=O)n(C)c1=O [Nifekalant]
- glomerular separation [1]: 0.925 ± 0.31
- glomerular width [2]: 0.965 ± 0.033
- fraction of imaged embryos annotated as normal kidney [3]: 0.833
- pronephric angle neck segment [4]: 0.9169 ± 0.0049
